Source: PubChem (ICCB-Longwood Screening Facility, Harvard Medical School)
The full list was thinned out, with hits kept by preference.
Choline anaer gr: choline-fed anaerobic bacterial growth inhibition; Gram-negative bacterium anaerobic choline minimal medium, absorbance growth; stronger effect = lower value; calls only; actives 0.2% (n = 55,000); AID 1963822; call rule not given here
Large screens that a line does not name were inactive; ! = a repeat was not active.

CCc1cc2c(Nc3ccccc3F)ncnc2s1	none
Cc1ccc(C(=O)NCCc2csc3nc(-c4ccccc4C)nn23)cc1C	none
CCc1ccc(NC(=O)N(C)CCc2noc(-c3ccc(C)cc3)n2)cc1	none
O=C(CSc1nnc(-c2cc3ccccc3[nH]2)o1)Nc1ccc2c(c1)OCO2	none
Cc1cc(C)c2c(n1)sc1c(=O)n(CC(=O)Nc3cc(F)ccc3C)cnc12	none
CCN(CC)CCCCN1c2ccccc2Oc2ccc(Cl)cc21	Choline anaer gr active
Cc1onc(-c2c(F)cccc2Cl)c1C(=O)N[C@@H]1C(=O)N2C(C(=O)O)C(C)(C)S[C@H]12 (some centres undefined)	none
CN(C)CCCn1cc(C2=C(c3c[nH]c4ccccc34)C(=O)NC2=O)c2ccccc21	Choline anaer gr active!
CN(CCNc1ncnc2onc(-c3cccc(Cl)c3)c12)C1CCCCC1	Choline anaer gr active
CN1C(=O)c2cc(C(=O)NC3CCCC3)nn2CC1(C)C(=O)NC1CCCCC1 (centres undefined)	none
CC/C=C\C/C=C\C/C=C\CCCCCCCCCC(=O)O	Choline anaer gr active
Cc1cc(C(=O)N2CCCC2c2c(C)noc2C)no1 (centres undefined)	none
O=C(Nc1ccc(-c2nc(-c3cccc(Br)c3)co2)cc1)Nc1ccc2c(c1)OCCO2	none
Cc1ccc(NC(=O)CSc2nc(-c3ccc(C(C)C)cc3)no2)cc1	none
COc1ccccc1N1CCN(c2ccc(C(=O)N3CCc4ccccc43)nn2)CC1	none
OCC1O[C@H](O)C(Cl)C(O)C1O (some centres undefined)	none
CCc1ccc(NCc2cc3ccc(OC)cc3n(CC(=O)Nc3ccc4c(c3)OCO4)c2=O)cc1	Choline anaer gr active
COc1cccc2c1C(=O)c1c(O)c3c(c(O)c1C2=O)C[C@@](O)(C(=O)CO)CC3O[C@H]1CC(N)C(O)C(C)O1 (some centres undefined)	none
Cc1cc(-c2ccc(Br)cc2)n2nc(C)cc2n1	none
CCOc1ccc(CCNC(=O)c2ccc3c(c2)sc2nc(-c4cccc(OC)c4)cn23)cc1OCC	none
COC(=O)c1ccccc1NC(=O)Cn1c(=O)c(CNc2ccccc2)cc2ccc(OC)cc21	none
O=C(CN1C(=O)COc2ccccc2C1=O)c1ccc(Cl)cc1	none
CCN1CCN(C(=O)[C@@H]2CCCN2C(C)=O)CC1	none
CO[C@@]12[C@H](COC(N)=O)C3=C(C(=O)C(C)=C(N)C3=O)N1C[C@@H]1N[C@@H]12	Choline anaer gr active!
CCCCC/C=C\C/C=C\C/C=C\C/C=C\CCCCCC(=O)O	none
CC(NC(=O)c1cc2c(-c3ccc(Cl)cc3)nn(C)c2s1)c1ccccc1 (centres undefined)	none
Clc1cccc(-c2noc3ncnc(NCc4ccc5c(c4)OCO5)c23)c1	none
Cc1ccc(-c2noc3ncnc(NCCN(C)C4CCCCC4)c23)cc1	none
CC(C)c1ccc(-c2noc(SCC(=O)Nc3ccccc3Cl)n2)cc1	none
CCC(C)NC(=O)CN1C(=O)C(C)(C)c2cc(S(=O)(=O)N3CCCC3)ccc21 (centres undefined)	none
COc1ccc(NC(=O)N2CCC3(CC2)Nc2cc(OC)ccc2-n2cccc23)cc1	none
CC(C)c1cc(C(=O)N2CCCCC2)no1	none
CC(C)(C)c1ccc(S(=O)(=O)Nc2ccc(-c3nnc(-c4ccccc4)o3)cc2)cc1	none
O=C(Nc1ccccc1Br)N1CCN(c2ccc(-c3noc(C4CCC4)n3)cc2)CC1	none
COC(=O)c1ccc(C(=O)Nc2sc3c(c2-c2nc4ccccc4s2)CCN(C(C)C)C3)cc1	none
CCCC(=O)N1CCCC1C(=O)N1CCCCC1C (centres undefined)	Choline anaer gr active
CCCCC/C=C\C/C=C\CC1OC1C/C=C\CCCC(=O)O (centres undefined)	none
Cc1oc2ncnc(N3CCCCC3)c2c1C(=O)Nc1cccc(Cl)c1	none
OC[C@H]1O[C@H](O[C@H]2[C@H](O)[C@@H](O)[C@H](O)O[C@@H]2CO)[C@H](O)[C@@H](O)[C@@H]1O	none
Nc1nc(-c2ccc(Cl)c(Cl)c2)c(-c2ccncc2)s1	none
COc1cc(CC2C(=O)Nc3ccccc32)cc(Cl)c1OC (centres undefined)	none
CCCOc1ccc(C2NCCc3c2[nH]c2ccccc32)cc1OC (centres undefined)	none
Cc1cc(C)cc(NC(=O)CC2(CC3=NS(=O)(=O)c4ccccc4N3)CCCC2)c1	none
O=C1Nc2ccccc2C1Cc1ccc(Cl)cc1 (centres undefined)	Choline anaer gr active
O=C(Nc1ccc2[nH]c(=O)oc2c1)c1ccccc1Cl	none
O=C(C1=COCCO1)N1CCN(c2nc3ccc(F)cc3s2)CC1	none
CCCCN(C)c1ccc(NC(=O)c2ccccc2Cl)c(C(=O)O)c1	Choline anaer gr active
CCOc1ccccc1NC(=O)N(C)CCc1noc(COc2ccc(Cl)cc2)n1	none
CCC(=O)N1CCc2cc(-c3ccc(C(=O)N4CCN(c5ccccn5)CC4)cc3)ccc21	none
Cc1nc2sccn2c(=O)c1NC(=O)Cc1ccc(Cl)cc1	none
CCC(=O)N1CCCC1C(=O)N1CCCN(C)CC1 (centres undefined)	Choline anaer gr active
CCN1CCN(CCNc2nc(C3CC3)nc3c2CCC3)CC1	Choline anaer gr active
Cc1nc(OCC(=O)Nc2ccc(F)cc2F)c2ccccc2n1	Choline anaer gr active
O=C(c1noc2c1CCCCC2)N1CCCC1	none
Cc1cc(-c2cc(S(=O)(=O)NCc3ccccc3Cl)c(C)s2)n[nH]1	none
CC(C)(C)c1ccc(C(=O)N2CCN(c3cc(=O)n4nc(-c5ccccc5)sc4n3)CC2)cc1	none
Cc1nc(CN2C(=O)COc3ccc(S(=O)(=O)N4CCCC4)cc32)no1	none
Cc1ccc(S(=O)(=O)N2C(=O)CCC2C(=O)N(C)C2CCCCC2)cc1C (centres undefined)	none
CN1CCN(CCNc2nc(C3CC3)nc3c2CCC3)CC1	none
Cc1cc(C2CCCN2S(=O)(=O)c2c(C)noc2C)on1 (centres undefined)	none
COc1ccc(NC(=O)C2CCN(c3c(NC(C)=O)c(C)nn3-c3ccccc3)CC2)cc1	none
COc1ccc(C(=O)Nc2sc3c(c2-c2nc4ccccc4s2)CCN(C(C)C)C3)cc1OC	Choline anaer gr active
O=C(CSc1nnc(-c2cccnc2)o1)Nc1ccc2c(c1)OCO2	Choline anaer gr active
Cc1nc(CN2C(=O)COc3ccc(S(=O)(=O)N4CCCCC4)cc32)no1	none
CCOC(=O)c1cc(CSc2nnc3c4ccccc4nc(-c4ccc(OC)cc4)n23)on1	none
CCCN1CCN(c2ccc(NC(=O)c3ccccc3Cl)c(C(=O)O)c2)CC1	none
CCCN1CCc2nc(NC(=O)c3ccc(S(=O)(=O)N4CCc5ccccc5C4)cc3)sc2C1	none
CC/C=C\C/C=C\C/C=C\C/C=C\C/C=C\CCCC(=O)O	Choline anaer gr active
CCCCN(C)c1ccc(NS(=O)(=O)c2ccc(Br)cc2)c(C(=O)O)c1	none
CCc1onc(C)c1C1CCCN1C(=O)c1cc(C2CC2)on1 (centres undefined)	none
CCCCCCC/C=C\CCCCCCCCC(=O)O	none
CCOc1ccc(NC(=O)C(CC)Sc2nc3ncccc3[nH]2)cc1 (centres undefined)	Choline anaer gr active
CN1CCN(c2ccc(NC(=O)c3ccccc3Cl)c(C(=O)O)c2)CC1	none
Cc1nc2scc(C)n2c(=O)c1NC(=O)Cc1ccc(Cl)cc1	Choline anaer gr active
CC/C=C\C/C=C\C/C=C\CCCCCCCC(=O)O	none
CN(C)CC/C=C1\c2ccccc2Sc2ccc(Cl)cc21	none
O=S(=O)(c1ccc2c(c1)-c1oncc1CO2)N1CCN(C2CCCCC2)CC1	none
COc1ccc(C2NCCc3c2[nH]c2ccccc32)cc1O (centres undefined)	none
CCCCC(=O)Nc1ccc2nc(NC(C)=O)sc2c1	none
CC1CCCN(c2ccc(NC(=O)C3CCC3)c(C(=O)O)c2)C1 (centres undefined)	none
